Experiment [1] concerns the target human RAR-related Orphan Receptor beta (RORb), RORB (gene 6096) (UniProt Q92753). Description: ATG_RORb_TRANS: Attagene TRANS-FACTORIAL HepG2 Assay for human RAR-related Orphan Receptor beta (RORb) (AID 2283010; active = hit-call score of the fitted dose curve at least 0.9, where 1 is the maximum). The method, boiled down: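 Multiplexed transcription-factor reporter assay: HepG2 cells transiently carrying NR-Gal4/GAL4-UAS constructs, 24 h treatment, mRNA quantified by RT-PCR plus capillary electrophoresis fluorescence; activity scored as induction over DMSO.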

Experiment [2] addresses human RAR-related Orphan Receptor gamma (RORg), RORC (gene 6097) (UniProt P51449). Description: ATG_RORg_TRANS: Attagene TRANS-FACTORIAL HepG2 Assay for human RAR-related Orphan Receptor gamma (RORg) (AID 2283011; active = hit-call score of the fitted dose curve at least 0.9, where 1 is the maximum). An outline of the steps:
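HepG2 cells transiently transfected with GAL4-UAS reporter units and chimeric RORg-Gal4 construct; after 24 h chemical exposure, reporter mRNA measured by RT-PCR with fluorescent capillary electrophoresis, gain of signal fitted against DMSO.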

In experiment [3] the target is human Retinoid X Receptor beta (RXRb), RXRB (gene 6257) (UniProt P28702). Description: ATG_RXRb_TRANS: Attagene TRANS-FACTORIAL HepG2 Assay for human Retinoid X Receptor beta (RXRb) (AID 2283013; active = hit-call score of the fitted dose curve at least 0.9, where 1 is the maximum). The method, boiled down: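 After a 24 h incubation with test chemical, transfected HepG2 cells carrying NR-Gal4 fusions and GAL4-UAS reporter transcription units yield RNA whose reporter cDNA is FAM-labelled, HpaI-cut and sized by capillary electrophoresis; increases over DMSO are scored.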
Chain of human Retinoid X Receptor beta (RXRb), RXRB (gene 6257) (P28702 whole entry, looked up, the tested form may be a part): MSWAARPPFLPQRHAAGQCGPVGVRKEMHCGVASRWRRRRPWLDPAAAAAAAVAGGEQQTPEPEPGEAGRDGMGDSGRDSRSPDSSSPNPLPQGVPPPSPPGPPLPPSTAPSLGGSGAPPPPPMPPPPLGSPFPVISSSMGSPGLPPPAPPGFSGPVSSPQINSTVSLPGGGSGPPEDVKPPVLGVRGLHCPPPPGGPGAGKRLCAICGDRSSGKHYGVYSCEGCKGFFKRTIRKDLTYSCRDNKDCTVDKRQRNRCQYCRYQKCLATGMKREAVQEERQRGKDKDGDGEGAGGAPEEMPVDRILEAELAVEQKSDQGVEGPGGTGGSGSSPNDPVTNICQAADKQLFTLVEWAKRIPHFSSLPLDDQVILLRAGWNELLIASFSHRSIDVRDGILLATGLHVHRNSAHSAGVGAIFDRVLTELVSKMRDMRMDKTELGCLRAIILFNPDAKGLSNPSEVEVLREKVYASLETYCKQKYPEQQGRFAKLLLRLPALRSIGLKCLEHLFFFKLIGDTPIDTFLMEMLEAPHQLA

The target of experiment [4] is human Thyroid Receptor alpha (THRa1), THRA (gene 7067) (UniProt P10827). In words: ATG_THRa1_TRANS: Attagene TRANS-FACTORIAL HepG2 Assay for human Thyroid Receptor alpha (THRa1) (AID 2283014; active = hit-call score of the fitted dose curve at least 0.9, where 1 is the maximum). An outline of the steps:
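HepG2 cells transiently transfected with chimeric NR-Gal4 and GAL4-UAS reporter units, dosed 24 h. Reporter mRNA quantified by RT-PCR, fluorescent labeling, HpaI digestion and capillary electrophoresis; gain-of-signal fit versus DMSO.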

Read-out in experiment [5]: E-selectin (Homo sapiens) (UniProt P16581)
In words: BSK_3C_Eselectin: BioMAP Diversity Plus: 3C Assay for Eselectin Biomarker Activity (AID 2283015).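 For outcome: cell surface E-selectin protein quantified by ELISA 24 h after dosing.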 The following applies: primary human endothelial cells (HUVEC); actives raise or lower the signal. An outline of the steps:
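Primary human umbilical vein endothelial cells (3C system), read 24 h after compound addition; E-selectin measured by ELISA. Bidirectional curve fitting against DMSO baseline; cytotoxicity by parallel SRB total-protein staining.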

Read-out in experiment [6]: Interleukin-1 alpha (IL1a), IL1A (gene 3552)
Description: BSK_BE3C_IL1a: BioMAP Diversity Plus: BE3C Assay for Interleukin-1 alpha (IL1a) Biomarker Activity (AID 2283016). The following applies: primary human bronchial epithelial cells; actives raise or lower the signal. An outline of the steps: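 Measured in human lung primary bronchial epithelial cells: IL-1a by ELISA at 24 h after dosing, with bidirectional fitting against DMSO.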

Read-out in experiment [7]: Monocyte Chemoattractant Protein-1 (MCP1), CCL2 (gene 6347)
Description: BSK_3C_MCP1: BioMAP Diversity Plus: 3C Assay for Monocyte Chemoattractant Protein-1 (MCP1) Biomarker Activity (AID 2283017). The following applies: primary human endothelial cells (HUVEC); actives raise or lower the signal. An outline of the steps:
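Human umbilical vein endothelial cells (3C system) exposed to chemicals for 24 h; MCP-1 quantified by ELISA against the DMSO baseline with bidirectional fitting, and parallel SRB staining used to assess cytotoxicity.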

Read-out in experiment [8]: Monocyte Chemoattractant Protein-1 (MCP1), CCL2 (gene 6347)
In words: BSK_4H_MCP1: BioMAP Diversity Plus: 4H Assay for Monocyte Chemoattractant Protein-1 (MCP1) Biomarker Activity (AID 2283018). The note with it: primary human endothelial cells (HUVEC); actives raise or lower the signal. An outline of the steps: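 Primary human umbilical vein endothelium is exposed to chemical for 24 h before MCP-1 is assayed by ELISA. Concentration-response fitted bidirectionally relative to DMSO.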

Read-out in experiment [9]: Human Leukocyte Antigen - DR isotype (HLADR), HLA-DRA (gene 3122)
Description: BSK_3C_HLADR: BioMAP Diversity Plus: 3C Assay for Human Leukocyte Antigen - DR isotype (HLADR) Biomarker Activity (AID 2283019).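 For outcome: ELISA of cell-surface HLA-DR on HUVEC 24 h after dosing.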 The following applies: primary human endothelial cells (HUVEC); actives raise or lower the signal. The method, boiled down:
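HUVEC monoculture, HLA-DR measured by ELISA 24 h after chemical dosing. Fitted bidirectionally against DMSO baseline; parallel SRB staining assessed cytotoxicity, with 3C proliferation read by SRB at 48 h.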

The target in experiment [10] is Retinoic acid receptor RXR-alpha (Homo sapiens) (UniProt P19793). Description: ATG_RXRa_TRANS: Attagene TRANS-FACTORIAL HepG2 Assay for human Retinoid X Receptor alpha (RXRa) (AID 2283012; active = hit-call score of the fitted dose curve at least 0.9, where 1 is the maximum). An outline of the steps:
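Chimeric NR-GAL4 trans-activation in HepG2, 24 h treatment; reporter transcripts quantified by fluorescence on capillary electrophoresis, analysed for upward change from DMSO.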

Records with an inconclusive call do not appear. Activity calls are given as the source filed them. Rule for the calls, unless noted: active = hit-call score of the fitted dose curve at least 0.9, where 1 is the maximum; inactive = score below 0.9.

Chain of human RAR-related Orphan Receptor gamma (RORg), RORC (gene 6097) (P51449 whole entry, looked up, the tested form may be a part): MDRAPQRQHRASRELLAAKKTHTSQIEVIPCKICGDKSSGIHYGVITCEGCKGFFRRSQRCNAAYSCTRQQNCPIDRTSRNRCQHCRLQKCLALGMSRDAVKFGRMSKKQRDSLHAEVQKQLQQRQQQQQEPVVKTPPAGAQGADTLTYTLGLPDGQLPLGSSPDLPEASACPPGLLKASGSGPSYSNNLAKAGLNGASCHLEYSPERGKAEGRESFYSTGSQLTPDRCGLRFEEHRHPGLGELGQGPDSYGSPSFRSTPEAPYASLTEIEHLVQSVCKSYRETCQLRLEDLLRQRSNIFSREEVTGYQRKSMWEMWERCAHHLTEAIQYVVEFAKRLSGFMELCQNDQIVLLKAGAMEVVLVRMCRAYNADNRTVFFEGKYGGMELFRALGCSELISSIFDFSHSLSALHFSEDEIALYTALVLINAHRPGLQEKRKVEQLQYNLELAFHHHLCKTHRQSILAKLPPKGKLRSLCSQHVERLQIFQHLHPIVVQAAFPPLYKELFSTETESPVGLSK
Chain of human Thyroid Receptor alpha (THRa1), THRA (gene 7067) (P10827 whole entry, looked up, the tested form may be a part): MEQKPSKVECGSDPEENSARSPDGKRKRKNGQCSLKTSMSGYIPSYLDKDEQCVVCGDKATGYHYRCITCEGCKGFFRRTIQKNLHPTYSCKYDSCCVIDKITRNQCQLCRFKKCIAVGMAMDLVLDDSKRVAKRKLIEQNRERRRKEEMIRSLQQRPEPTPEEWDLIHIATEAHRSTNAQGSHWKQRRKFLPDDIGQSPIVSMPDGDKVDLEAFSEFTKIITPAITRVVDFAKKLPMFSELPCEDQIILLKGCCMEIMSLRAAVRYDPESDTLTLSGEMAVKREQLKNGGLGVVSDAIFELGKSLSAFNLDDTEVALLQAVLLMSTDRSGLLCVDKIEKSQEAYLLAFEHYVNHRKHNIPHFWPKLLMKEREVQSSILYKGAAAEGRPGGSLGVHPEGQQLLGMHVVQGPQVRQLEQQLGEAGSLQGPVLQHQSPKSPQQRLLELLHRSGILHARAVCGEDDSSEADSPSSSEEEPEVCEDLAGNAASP
Chain of human RAR-related Orphan Receptor beta (RORb), RORB (gene 6096) (Q92753 whole entry, looked up, the tested form may be a part): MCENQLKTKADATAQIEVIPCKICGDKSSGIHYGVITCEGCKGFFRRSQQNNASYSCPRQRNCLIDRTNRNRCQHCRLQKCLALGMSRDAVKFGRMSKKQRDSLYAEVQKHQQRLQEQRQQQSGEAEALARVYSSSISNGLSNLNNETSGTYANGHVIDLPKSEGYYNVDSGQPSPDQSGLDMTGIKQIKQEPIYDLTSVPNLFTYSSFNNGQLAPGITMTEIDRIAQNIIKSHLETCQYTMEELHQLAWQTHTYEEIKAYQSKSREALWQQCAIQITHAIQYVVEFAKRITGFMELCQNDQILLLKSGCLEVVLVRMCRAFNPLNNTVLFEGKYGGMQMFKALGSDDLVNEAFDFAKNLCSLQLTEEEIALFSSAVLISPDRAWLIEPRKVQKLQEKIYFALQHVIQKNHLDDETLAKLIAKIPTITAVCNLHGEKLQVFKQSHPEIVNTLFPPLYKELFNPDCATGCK
Chain of Retinoic acid receptor RXR-alpha (Homo sapiens) (P19793 whole entry, looked up, the tested form may be a part): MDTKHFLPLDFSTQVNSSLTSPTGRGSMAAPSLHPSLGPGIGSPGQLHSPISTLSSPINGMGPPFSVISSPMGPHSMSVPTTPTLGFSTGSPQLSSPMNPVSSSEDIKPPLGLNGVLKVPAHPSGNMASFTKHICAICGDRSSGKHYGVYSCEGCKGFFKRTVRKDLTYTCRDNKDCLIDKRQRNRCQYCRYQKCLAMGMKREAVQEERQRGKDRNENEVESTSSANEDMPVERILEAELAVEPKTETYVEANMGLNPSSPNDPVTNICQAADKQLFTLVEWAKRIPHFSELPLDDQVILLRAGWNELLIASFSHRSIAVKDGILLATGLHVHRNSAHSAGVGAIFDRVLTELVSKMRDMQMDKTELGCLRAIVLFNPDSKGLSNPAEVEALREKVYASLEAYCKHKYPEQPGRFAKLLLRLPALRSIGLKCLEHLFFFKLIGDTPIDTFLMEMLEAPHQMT
Chain of E-selectin (Homo sapiens) (P16581 whole entry, looked up): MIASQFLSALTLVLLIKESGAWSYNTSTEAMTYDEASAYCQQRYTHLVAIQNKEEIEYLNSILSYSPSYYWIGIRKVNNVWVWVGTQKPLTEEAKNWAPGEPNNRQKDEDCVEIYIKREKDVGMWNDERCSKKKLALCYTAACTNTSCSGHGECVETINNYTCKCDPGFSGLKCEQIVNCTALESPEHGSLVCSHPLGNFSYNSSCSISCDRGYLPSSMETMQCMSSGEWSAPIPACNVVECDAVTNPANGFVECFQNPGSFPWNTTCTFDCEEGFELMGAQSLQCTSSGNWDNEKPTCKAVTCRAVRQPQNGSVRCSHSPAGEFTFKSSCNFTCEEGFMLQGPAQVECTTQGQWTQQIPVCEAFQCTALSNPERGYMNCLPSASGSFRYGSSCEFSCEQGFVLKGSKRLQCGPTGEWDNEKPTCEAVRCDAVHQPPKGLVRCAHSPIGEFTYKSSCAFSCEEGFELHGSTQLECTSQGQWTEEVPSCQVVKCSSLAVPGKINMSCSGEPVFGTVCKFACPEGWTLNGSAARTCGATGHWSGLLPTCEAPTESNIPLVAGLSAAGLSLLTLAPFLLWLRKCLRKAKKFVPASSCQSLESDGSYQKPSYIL

Regarding `CCCCOC(=O)c1ccccc1C(=O)O`, the result in experiment [1], in experiment [2], in [3], in experiment [4], in experiment [5] and in experiment [6] was inactive. Moreover, the result in [7], in experiment [8] and in [9] was inactive.
For `COP(=O)(OC)SCn1c(=O)oc2cc(Cl)cnc21`, the call in [1], in [2], in experiment [3], in experiment [4], in [6] and in experiment [7] was inactive. In [8], the result was inactive. Also, the AC50 in experiment [5] was 20 µM (active); in experiment [9], 25.1 µM (active).
For `CCOP(=O)(SC(C)CC)N1CCSC1=O` (stereo not drawn), the outcome in experiment [1], in experiment [5], in [6], in experiment [7], in experiment [8] and in experiment [9] was inactive.
With `CCOP(=O)(NC(C)C)Oc1ccc(SC)c(C)c1` (stereo not drawn), the call in experiment [1], in experiment [2], in experiment [10], in experiment [3], in experiment [5] and in experiment [6] was inactive. For the same compound, the result in experiment [7], in experiment [8] and in experiment [9] was inactive.
Turning to `CCCSP(=O)(OCC)SCCC`, the compound was classed as inactive in experiment [1], in [3], in experiment [5], in [6], in experiment [7] and in experiment [8]. For the same compound, the outcome in experiment [9] was inactive.
`Cc1ccn2nc(S(=O)(=O)Nc3c(F)cccc3F)nc2n1`: the result in experiment [1], in experiment [2], in experiment [10], in [3], in experiment [5] and in experiment [6] was inactive. The outcome in [7], in experiment [8] and in experiment [9] was inactive.
With `C#CC(C)(C)NC(=O)c1cc(Cl)cc(Cl)c1`, the compound was called inactive in [1], in experiment [2], in [10], in experiment [3], in experiment [4] and in experiment [5]. Further, the result in experiment [6], in [7] and in experiment [8] was inactive. Further, the AC50 in experiment [9] was 19.1 µM (active).
For the compound `CCOP(=S)(OCC)Oc1ccc2c(C)c(Cl)c(=O)oc2c1`, the compound was classed as inactive in experiment [1], in experiment [2], in [4], in experiment [5], in [6] and in experiment [7]. The result in experiment [8] and in experiment [9] was inactive.
For `CCOP(=S)(OCC)Oc1ccc([N+](=O)[O-])cc1`, the outcome in experiment [1], in experiment [2], in [3], in [5], in experiment [6] and in experiment [7] was inactive. The outcome in [9] was inactive. Also, in experiment [8], the AC50 was 25.2 µM (active).
Turning to `CNC(=O)ON=C(C)SC`, the compound was classed as inactive in experiment [1], in experiment [2], in [3], in experiment [5], in [6] and in [7]. The result in experiment [8] and in experiment [9] was inactive.
In the case of `Nc1nc(N)nc(NC2CC2)n1`, the compound was called inactive in experiment [1], in [3], in experiment [5], in [6], in experiment [7] and in experiment [8]. Moreover, the result in experiment [9] was inactive.
In the case of `CCOP(=S)(OCC)OC(Cl)C(Cl)(Cl)Cl` (stereo not drawn), the compound was called inactive in experiment [1], in experiment [10], in [3], in experiment [4], in experiment [6] and in experiment [7]. For the same compound, in [8], the result was inactive. The values for the AC50 in [5] and in [9] were 14.7 µM (active) and 12.2 µM (active), respectively.
`CC1(C(=O)Nc2ccc(O)c(Cl)c2Cl)CCCCC1`: the compound was called inactive in experiment [2], in experiment [10], in [5], in experiment [6], in experiment [7] and in [8]. Further, in experiment [9], the result was inactive.
As for `CSc1nc(NC(C)C)nc(NC(C)C)n1`, the result in experiment [2], in experiment [3], in experiment [5], in [6], in experiment [7] and in [8] was inactive. Also, the result in experiment [9] was inactive.
`CC1=NNC(=O)N(/N=C/c2cccnc2)C1`: the compound was classed as inactive in [3], in experiment [4], in [5], in experiment [6], in experiment [7] and in experiment [8]. Moreover, in experiment [9], the result was inactive.
`S=C1NCCN1`: the result in experiment [2], in [3], in experiment [5], in experiment [6], in [7] and in experiment [8] was inactive. The outcome in experiment [9] was inactive.
As for `CCC(CC)Nc1c([N+](=O)[O-])cc(C)c(C)c1[N+](=O)[O-]`, the compound was called inactive in experiment [2], in experiment [3] and in [6]. In addition, the AC50 in experiment [5] was 31.2 µM (active); in experiment [7], 36.6 µM (active); in experiment [8], 22.4 µM (active); in experiment [9], 36.2 µM (active).
For `CCC(=O)Nc1ccc(Cl)c(Cl)c1`, the outcome in experiment [2], in [3], in experiment [5], in experiment [6], in experiment [7] and in [8] was inactive. Besides, the AC50 in experiment [9] is 6.03 µM (active).
Take `CC(C)N(C(=O)SCC(Cl)=C(Cl)Cl)C(C)C`: the call in experiment [3], in experiment [4] and in experiment [6] was inactive. For the same compound, the AC50 in experiment [5] was 30.7 µM (active); in experiment [7], 31.1 µM (active); in [8], 32.2 µM (active); in [9], 32.9 µM (active).
Consider `COc1ccc(C(=CC(=O)N2CCOCC2)c2ccc(Cl)cc2)cc1OC`, for which the outcome in experiment [3], in experiment [4], in experiment [6] and in experiment [8] was inactive. The AC50 was 10.2 µM (active) in experiment [5], 6.59 µM (active) in experiment [7] and 13.9 µM (active) in [9].
Take `CCCCSP(=O)(SCCCC)SCCCC`: the compound was classed as inactive in [3] and in experiment [6]. In addition, the AC50 in [5] was 28.1 µM (active); in experiment [7] it was 26 µM (active); in experiment [8] it was 16.7 µM (active); in [9], 27.7 µM (active).
For `CCOP(=S)(OCC)SCCSCC`, the compound was classed as inactive in experiment [3], in experiment [4], in experiment [5], in experiment [6], in [7] and in experiment [8]. The result in [9] was inactive.
With `CCCOCC(=Nc1ccc(Cl)cc1C(F)(F)F)n1ccnc1`, the compound was called inactive in [10] and in experiment [3]. For the same compound, the AC50 in [5] was 30.2 µM (active); in experiment [6] it was 33.5 µM (active); in experiment [7], 30.2 µM (active); in experiment [8], 24.9 µM (active); in [9] it was 26.8 µM (active).
`CN1COCN(Cc2cnc(Cl)s2)C1=N[N+](=O)[O-]`: the call in experiment [2], in experiment [3], in experiment [4], in experiment [5], in experiment [6] and in experiment [7] was inactive. Also, the result in [8] and in experiment [9] was inactive.

As a reminder, the AC50 is the midpoint of the concentration-response curve, whichever way the signal moves.

Values taken from PubChem BioAssay (EPA / NIEHS).
